From PubChem BioAssay (Tox21)
“And” between values parts separate entries of the source, which are not always exact repeats. Identical values can stand only once. Results filed as inconclusive are left out. A call without a number means that no potency is given here. Some compounds were tested as several samples or in several runs, with calls that do not always agree. The source made the active and inactive calls. The call rests on the fitted dose curve; in most records, active means well fitted cell-killing curve with a large enough effect in the repeat runs (not every such curve was filed as active); inconclusive means weak or mixed curves, or effect the other way; inactive means no such curve, though single readings can be large or run the other way.
Potency means the concentration at half of the fitted maximal effect.

Test: qHTS assay to identify small molecule antagonists of the farnesoid-X-receptor (FXR) signaling pathway - cell viability counter screen (AID 743221); further: nearly all actives have a fitted effect of over 50% in size
Conditions: FXR-bla HEK293T viability, CellTiter-Glo luminescence, 16 h; series mostly up to 62.6 µM
From the text: National Center for Advancing Translational Sciences [NCATS]
NIH Chemical Genomics Center [NCGC]
U.S. Environmental Protection Agency [EPA]
National Institutes of Environmental Health Sciences [NIEHS]
National Toxicology Program [NTP]
U.S. Food and Drug Administration [FDA]
The farnesoid-X-receptor (FXR), a nuclear hormone receptor, is highly expressed in liver, intestine, kidney and adrenal cortex. Natural ligands of FXR are the bile acids (Cholic acid, Chenodeoxy cholic acid etc). FXR is an important regulator of diverse metabolic pathways, including the bile acid homeostasis, lipid and glucose metabolisms. FXR regulates the expression of target genes by binding either as a monomer or as a heterodimer with the retinoid X receptor (RXR). Numerous studies have reported that FXR exerts protective function during cholestasis, diabetes, liver regeneration, and cancer. To identify compounds that inhibit FXR signaling, GeneBLAzer FXR-UAS-bla HEK 293T cell line (Invitrogen, Carlsbad, CA) containing a beta-lactamase reporter gene under the control of a UAS response element was used to screen the Tox21 10K compound library. The cytotoxicity of the Tox21 compound library against the FXR-bla cell line was tested in parallel by measuring the cell viability using CellTiter-Glo assay in the same wells.
Tox21 Assay Protocol Summary:
FXR-bla cells were dispensed at 5000 cells/5uL/well in 1536-well black wall/clear bottom plates using a Multidrop Combi (Thermo Fisher Scientific, Waltham, MA) dispenser. After the assay plates were incubated at 37 C and 5% CO2 for 5 h, 23 nL of compounds dissolved in DMSO, positive controls or DMSO only was transferred to the assay plate by a Pintool station (Kalypsys, San Diego, CA), followed by addition of 1 uL Chenodeoxycholic acid (50 uM, final concentration in the wells). The assay plates were incubated at 37C for 16 h. After 1 uL of LiveBLAzerTM B/G FRET substrate was added using a Bioraptr Flying Reagent Dispenser (FRD) workstation (Beckman Coulter, Indianapolis, IN), the plates were incubated at room temperature for 2 h, and fluorescence intensity was measured by an Envision plate reader (PerkinElmer, Shelton, CT). For cell viability readout that measures cytotoxicity, 4uL/well of CellTiter-Glo reagent was added into the assay plates using a Bioraptr FRD. After 30 min incubation at room temperature, the luminescence intensity in the plates was measured using a ViewLux plate reader (PerkinElmer).
With `CCC(C)C=O` (stereo not given) the Potency was “inactive”.
For `NS(=O)(=O)c1cc2c(cc1Cl)NC=NS2(=O)=O`, the Potency was “inactive”.
For `Nc1c(S(=O)(=O)O)cc(Br)c2c1C(=O)c1ccccc1C2=O`, the Potency was “inactive”.
With `COC(=O)Nc1nc2ccc(Sc3ccccc3)cc2[nH]1` the Potency was “inactive”.
With `NCCNCCNCCNCCN` the Potency was “inactive”.
With `CC(C)(C)C(=O)C1C(=O)c2ccccc2C1=O` the Potency was “inactive”.
For `NC(=O)NNc1ccccc1`, the Potency was “inactive”.
With `CCCCCCOC(C)=O` the Potency was “inactive”.
With `CCCCCC/C=C/CCCCCCCC(=O)O` the Potency was “inactive”.
For `O=C(O)c1ccc([N+](=O)[O-])cc1`, the Potency was “inactive”.
With `CCCCCCCCCCCCN` the Potency was “inactive and 49 µM (active)”.
For `CCOC(=O)/C=C\C(=O)OCC`, the Potency was “inactive”.
For `CN(CCOc1ccc(CC2SC(=O)NC2=O)cc1)c1ccccn1` (stereo not given), the Potency was “inactive”.
For `O=[N+]([O-])C(CO)(CO)CO`, the Potency was “inactive”.
For `Cc1ccc(N)c(S(=O)(=O)O)c1`, the Potency was “inactive”.
For `CC#C[C@]1(O)CC[C@H]2[C@@H]3CCC4=CC(=O)CCC4=C3[C@@H](c3ccc(N(C)C)cc3)C[C@@]21C`, the Potency was “inactive”.
With `CC(=O)CCc1ccccc1` the Potency was “inactive”.
In the case of `NCc1cccc(CN)c1`, the Potency is reported as “inactive”.
In the case of `C=C(C)C(=O)OCCC[Si](OC)(OC)OC`, the Potency is reported as “inactive”.
In the case of `CCCCCCCCCCC=CC1CC(=O)OC1=O` (stereo not given), the Potency is reported as “inactive”.
For `O=C1O[C@H](CO)[C@@H](O)[C@H](O)[C@H]1O`, the Potency was “inactive”.
With `CC(=O)Nc1ccc(C(=O)O)cc1` the Potency was “inactive”.
In the case of `CC(C)n1c(/C=C/[C@@H](O)C[C@@H](O)CC(=O)O)c(-c2ccc(F)cc2)c2ccccc21`, the Potency is reported as “inactive”.
With `C=C(C#N)C(=O)OCC` the Potency was “inactive”.
For `O=S(=O)(O)c1cc(S(=O)(=O)O)c2c(N=Nc3ccccc3)c(O)ccc2c1`, the Potency was “inactive”.
In the case of `C=C1C2CCC(C2)C1(C)C` (stereo not given), the Potency is reported as “inactive”.
With `O=c1c(-c2ccc(O)cc2)coc2cc(O)ccc12` the Potency was “inactive”.
For `ClC1=C(Cl)C(Cl)(Cl)C(Cl)=C1Cl`, the Potency was “inactive”.
In the case of `C=CC(=O)OCCCCCCCC(C)C`, the Potency is reported as “inactive”.
In the case of `Cc1cc(Cc2ccc(N)c(C)c2)ccc1N`, the Potency is reported as “inactive”.
With `OCCOCCOCCOCCO` the Potency was “inactive”.
With `CCOC(=O)[C@H](CCc1ccccc1)N[C@@H](C)C(=O)N1Cc2ccccc2C[C@H]1C(=O)O` the Potency was “inactive”.
In the case of `OCC#CCO`, the Potency is reported as “inactive”.
For `CCCCC/C=C\C/C=C\CCCCCCCC(=O)OC`, the Potency was “inactive”.
For `CC(C)(CO)COC(=O)C(C)(C)CO`, the Potency was “inactive”.
In the case of `O=C1N=C(O)CN1/N=C/c1ccc(-c2ccc([N+](=O)[O-])cc2)o1`, the Potency is reported as “inactive”.
In the case of `CN(C)c1cccc(O)c1`, the Potency is reported as “inactive”.
In the case of `C=C(C)C(=O)OCCCCCC`, the Potency is reported as “inactive”.
In the case of `O=S(=O)(O)CCS`, the Potency is reported as “inactive”.
With `OCC1CCCO1` (stereo not given) the Potency was “inactive”.
